Hits are enriched below; roughly 2.4% of the tested compounds scored in any of these assays.
Pf Dd2 growth: P. falciparum Dd2 growth inhibitors, primary screen, SYBR Green fluorescence, single dose replicates | 72 h; stronger effect = lower value | activity change, % at 10 µM | 94,000 compounds, 2.3% hits | AID 1159554, 2015; in the data active means activity change below about -80%; inconclusive means no clear call, values can overlap the other calls
C diff growth: C. difficile growth inhibitors, primary screen, HTS. Clostridium difficile clinical isolate growth, OD600, 24 h; stronger effect = lower value. growth activity, negative = inhibition, % at 16 µg/mL (by protocol). 86,000 compounds, 0.25% hits;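 active means mean growth activity at or below -80% and every replicate also at or below -80%; inconclusive means mean at or below -80% but some replicate above -80%; inactive means mean growth activity above -80%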;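 further: 0% = DMSO wells and -100% = levofloxacin 16 µg/mL wells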
* hit, by the source's call; ? = inconclusive; · = no result shown.

SMILES | Pf Dd2 growth | C diff growth
COc1ccc2c3c(n(C)c2c1)[C@@H](CO)NCC31CCN(Cc2ccc(-c3ccccn3)cc2)CC1 | -88* | -7
COc1ccc2c3c([nH]c2c1)[C@@H](CO)N(Cc1ccccc1F)CC31CN(C(=O)C2CCC2)C1 | -92* | 12
C[C@H]1CN([C@@H](C)CO)C(=O)Cc2cc(NC(=O)Cc3ccccc3)ccc2O[C@@H]1CN(C)Cc1ccc(C(F)(F)F)cc1 | -27 | 6
CN(C)C(=O)C[C@H]1CC[C@@H]2[C@H](COC[C@@H](O)CN2C(=O)c2ccncc2)O1 | · | -4
COc1ccc2c3c(n(C)c2c1)[C@H](CO)N(C(=O)c1ccccc1)CC31CN(Cc2ccccc2OC)C1 | ? | -14
C[C@@H]1CN([C@@H](C)CO)C(=O)c2c(c3ccccc3n2C)-c2ccccc2CO[C@@H]1CN(C)S(=O)(=O)c1ccccc1 | -30 | ·
C[C@@H]1CCCCO[C@@H](CN(C)S(=O)(=O)c2ccccc2)[C@H](C)CN([C@@H](C)CO)C(=O)c2cc(NS(=O)(=O)c3ccc(Cl)cc3)ccc2O1 | -1 | -8
C[C@@H]1CCCCO[C@H](CN(C)C(=O)Nc2ccc(F)cc2)[C@@H](C)CN([C@@H](C)CO)C(=O)c2cc(NC(=O)Cc3ccccc3)ccc2O1 | -61 | 0
Cc1noc(C)c1NC(=O)N(C)C[C@H]1Oc2c(NC(=O)Nc3ccc(C(F)(F)F)cc3)cccc2C(=O)N([C@@H](C)CO)C[C@H]1C | -86* | ·
C[C@@H]1CN([C@H](C)CO)C(=O)c2cc(C#CCc3ccccc3)cnc2O[C@@H]1CN(C)CC1CCOCC1 | -57 | 1
COc1ccc(NC(=O)Nc2ccc3c(c2)[C@@H]2C[C@@H](CC(=O)NCC4CC4)O[C@H](CO)[C@@H]2O3)cc1 | 6 | 1
COCC(=O)N1CCC2(CC1)CN(Cc1ccccc1F)[C@H](CO)c1[nH]c3cc(OC)ccc3c12 | -89* | 9
COc1ccc2c3c([nH]c2c1)[C@@H](CO)N(Cc1nccs1)CC31CCN(Cc2nccs2)CC1 | -90* | 17
O=C(C1CCC1)N1CC(=O)N2[C@H](CO)[C@@H](c3ccc(-c4ccccc4F)cc3)[C@@H]2C1 | -41 | -11
O=C(C[C@H]1CC[C@H]2[C@@H](COC[C@@H](O)CN2S(=O)(=O)c2ccccc2F)O1)NCc1ccccc1Cl | -3 | ·
C[C@@H]1CN([C@H](C)CO)S(=O)(=O)c2ccc(/C=C/c3ccccc3)cc2O[C@H]1CN(C)Cc1ccc(C(=O)O)cc1 | -28 | -98*
CCNC(=O)C[C@@H]1CC[C@@H](NC(=O)C2CCOCC2)[C@H](CO)O1 | 7 | 15
C[C@H](CO)N1C[C@H](C)[C@H](CN(C)C(=O)Nc2ccc(F)cc2)Oc2c(NC(=O)Nc3ccccc3)cccc2C1=O | 1 | 12
C/C=C/c1cnc2c(c1)C(=O)N([C@@H](C)CO)C[C@H](C)[C@H](CN(C)Cc1ccccc1)O2 | 37 | 2
C[C@H](CO)N1C[C@H](C)[C@H](CN(C)C(=O)c2ccccc2F)Oc2cc(C#CCN(C)C)ccc2S1(=O)=O | -28 | -7
COc1cccc(S(=O)(=O)N2C[C@@H](O)COC[C@H]3O[C@@H](CC(=O)NCCCN4CCOCC4)CC[C@@H]32)c1 | · | -9
CCCc1cn(CC[C@H]2CC[C@@H](NS(=O)(=O)c3ccc(-c4ccccc4)cc3)[C@@H](CO)O2)nn1 | -94* | -8
COc1ccccc1C#Cc1ccc([C@H]2[C@@H](C#N)N(C(=O)C3CCCCC3)[C@H]2CO)cc1 | -92* | -9
COc1ccc(S(=O)(=O)N(C)C[C@@H]2Oc3c(NC(=O)CCCCCC(=O)Nc4ccccc4N)cccc3C(=O)N([C@@H](C)CO)C[C@H]2C)cc1 | -83* | 1
CCC(=O)N1CC2(C1)CN(Cc1cccc(Cl)c1)[C@@H](CO)c1[nH]c3cc(OC)ccc3c12 | -77 | -3
SMILES | Pf Dd2 growth | C diff growth
COCC(=O)N1C[C@H](C)[C@H](OC)CN(C)C(=O)c2cc(NS(C)(=O)=O)ccc2OC[C@H]1C | 11 | ·
C[C@H]1CN([C@@H](C)CO)S(=O)(=O)c2ccc(/C=C/c3ccccc3)cc2O[C@H]1CN(C)C(=O)c1ccc2c(c1)OCO2 | -72 | 11
C[C@@H]1CCCCO[C@@H](CN(C)S(=O)(=O)c2ccccc2)[C@H](C)CN([C@H](C)CO)C(=O)c2cc(NS(=O)(=O)c3ccc(Cl)cc3)ccc2O1 | -60 | -4
C[C@@H]1CCCCO[C@@H](CN(C)C(=O)Nc2cccc3ccccc23)[C@H](C)CN([C@H](C)CO)C(=O)c2cc(NC(=O)Cc3ccccc3)ccc2O1 | -87* | 16
COc1ccccc1C#Cc1ccc([C@H]2[C@@H](C#N)N(C(=O)C3CCC3)[C@H]2CO)cc1 | -90* | -4
COc1ccc(NC(=O)Nc2ccc3c(c2)C(=O)N([C@H](C)CO)C[C@@H](C)[C@H](CN(C)Cc2ccc(C(F)(F)F)cc2)OCCCC[C@H](C)O3)cc1 | -87* | 2
CCS(=O)(=O)N1CCC2(CC1)CN(C(=O)Nc1cccc(F)c1)[C@H](CO)c1c2c2ccc(OC)cc2n1C | -88* | 1
C[C@@H]1CN([C@H](C)CO)C(=O)c2ccccc2-c2ccccc2CO[C@@H]1CN(C)Cc1ccc(Oc2ccccc2)cc1 | -88* | 16
C[C@@H]1CN([C@@H](C)CO)C(=O)c2cc(C#CCc3ccccc3)cnc2O[C@H]1CN(C)C(=O)C1CCC1 | -69 | 0
C[C@H](C(=O)N(C)C[C@H]1OCc2ccccc2-c2c(n(C)c3ccccc23)C(=O)N([C@@H](C)CO)C[C@H]1C)c1ccccc1 | -78 | 0
C[C@H]1CN([C@@H](C)CO)C(=O)c2c(c3ccccc3n2C)-c2ccccc2CO[C@H]1CN(C)C(=O)c1cc(Cl)cc(Cl)c1 | -88* | 4
COc1ccc2c3c(n(C)c2c1)[C@@H](CO)NCC31CCN(Cc2ccncc2)CC1 | -69 | 8
COc1ccc(CN(C)C[C@H]2OCCCC[C@@H](C)Oc3ccc(NS(=O)(=O)c4ccc(OC)cc4)cc3C(=O)N([C@H](C)CO)C[C@H]2C)cc1 | -87* | -6
Cc1noc(C)c1NC(=O)N(C)C[C@@H]1Oc2c(NC(=O)Nc3ccc(C(F)(F)F)cc3)cccc2C(=O)N([C@@H](C)CO)C[C@H]1C | -5 | ·
C[C@H](CO)N1C[C@H](C)[C@H](CN(C)C(=O)Nc2ccc3c(c2)OCO3)OCCCC[C@H](C)Oc2ccc(NC(=O)C3CCCCC3)cc2C1=O | -47 | -3
COc1ccc2c3c([nH]c2c1)[C@H](CO)N(C(=O)Cc1ccccn1)CC31CCN(Cc2ccccn2)CC1 | 18 | 10
O=C(Nc1ccccc1F)N1CC(=O)N2[C@H](CO)[C@H](c3ccc(-c4ccccc4)cc3)[C@@H]2C1 | -6 | -2
CC(=O)N1CC2(C1)[C@@H](c1ccccc1)[C@@H](CO)N2Cc1ccccc1F | -4 | 8
COc1ccc2c3c([nH]c2c1)[C@@H](CO)N(Cc1cc(F)ccc1F)CC31CN(C(=O)CN(C)C)C1 | -87* | -11
C[C@@H]1CN([C@@H](C)CO)C(=O)c2cc(NC(=O)Nc3ccc(C(F)(F)F)cc3)ccc2O[C@@H]1CN(C)Cc1ccc(C(=O)Nc2ccccc2N)cc1 | -69 | ·
